Screens deposited in PubChem by several laboratories.
Only a selection was taken, and hits are over-represented in it overall.
AMPAR-TARP mod: modulates AMPAR-stargazin complexes | O88602+P19491 | HEK293 GluA2+stargazin, membrane potential dye (FDSS), glutamate EC50; hits were called plate by plate, in both directions | calls only at 30 µM | 3.5% of 40,000 active;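 active means any of four per-well response measures lying three or more SD from its plate-wide compound average, in either direction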
Target sequence (O88602 whole entry, looked up): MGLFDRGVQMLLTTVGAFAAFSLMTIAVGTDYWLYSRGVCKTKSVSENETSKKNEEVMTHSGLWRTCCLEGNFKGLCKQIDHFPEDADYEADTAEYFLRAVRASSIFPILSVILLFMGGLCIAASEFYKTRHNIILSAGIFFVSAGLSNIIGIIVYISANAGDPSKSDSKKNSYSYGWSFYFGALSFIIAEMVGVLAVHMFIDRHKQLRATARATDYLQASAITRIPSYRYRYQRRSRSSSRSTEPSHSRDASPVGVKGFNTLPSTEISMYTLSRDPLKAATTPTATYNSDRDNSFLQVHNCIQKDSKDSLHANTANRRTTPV
Target sequence (P19491 whole entry, looked up): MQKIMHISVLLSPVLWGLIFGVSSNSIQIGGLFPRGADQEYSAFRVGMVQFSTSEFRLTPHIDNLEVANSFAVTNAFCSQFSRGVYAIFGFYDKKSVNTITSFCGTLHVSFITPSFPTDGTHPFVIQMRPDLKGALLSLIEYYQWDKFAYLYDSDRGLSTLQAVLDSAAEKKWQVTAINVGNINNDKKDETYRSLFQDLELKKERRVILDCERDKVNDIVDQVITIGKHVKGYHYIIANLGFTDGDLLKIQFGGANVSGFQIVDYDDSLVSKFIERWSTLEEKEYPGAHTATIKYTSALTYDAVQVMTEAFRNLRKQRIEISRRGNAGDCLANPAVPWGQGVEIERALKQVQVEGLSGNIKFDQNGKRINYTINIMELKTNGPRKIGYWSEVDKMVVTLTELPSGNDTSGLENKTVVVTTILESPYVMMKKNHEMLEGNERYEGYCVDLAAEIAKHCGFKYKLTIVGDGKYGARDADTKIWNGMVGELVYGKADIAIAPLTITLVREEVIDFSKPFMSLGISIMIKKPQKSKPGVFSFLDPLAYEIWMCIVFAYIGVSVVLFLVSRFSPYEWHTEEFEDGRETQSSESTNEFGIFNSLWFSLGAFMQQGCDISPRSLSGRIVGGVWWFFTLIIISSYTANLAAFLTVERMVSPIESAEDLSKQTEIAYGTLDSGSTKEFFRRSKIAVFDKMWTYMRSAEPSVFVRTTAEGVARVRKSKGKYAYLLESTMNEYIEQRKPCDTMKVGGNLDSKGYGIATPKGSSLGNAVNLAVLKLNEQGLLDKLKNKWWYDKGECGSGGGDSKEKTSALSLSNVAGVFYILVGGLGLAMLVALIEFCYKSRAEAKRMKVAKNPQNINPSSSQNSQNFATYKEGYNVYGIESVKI
GIRK2 activator: GIRK2 channel activators by thallium flux; activation (% efficacy), % for hits at 37.5 µM; HEK293 GIRK2/NPY4 cells, thallium flux fluorescence; 34,000 tested, under 10 active;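 active means primary screen hit, no activity in plain HEK293 cells, and in GIRK2-only cells above 5% efficacy rising with concentration; inactive means the rest, including fluorescent compounds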;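 further: efficacy is normalized control-subtracted fluorescence 15 s after thallium addition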
Calls only; . = inactive; / = not tested or not shown; + = active, no number.

SMILES | AMPAR-TARP mod | GIRK2 activator
CCSc1nnc(NC(=O)Cn2c(-c3cnccn3)nc3ccccc32)s1 | . | .
CCCc1nnc2c(=O)n(-c3cc(C)cc(C)c3)ccn12 | + | .
COc1ccc(-c2noc(-c3c(SC)nn(CC(=O)Nc4ccc(F)cc4Cl)c3N)n2)cc1 | . | .
O=C(Cn1c(-c2cnccn2)nc2ccccc21)Nc1ccc(F)c(Cl)c1 | + | .
Cc1csc(NC(=O)c2ccc(S(=O)(=O)NCc3cccnc3)o2)n1 | . | .
CCOc1ccccc1-n1c(C)ccc1-c1ccccc1 | . | /
CC(O)(CNC(=O)NCCc1ccccc1)c1ccc(-c2ccccc2)cc1 (configuration not stated) | . | .
CCOC(=O)CCC(=O)Nc1cccc(-c2cnc3n2CCC3)c1 | + | .
COc1ccc(N2CCCS2(=O)=O)cc1NC(=O)NCc1ccc(OC)c(OC)c1 | . | .
O=C(c1cc(=O)c2ccccc2o1)N(C(=O)N1CCCCC1)c1ccc(Cl)cc1 | + | /
O=C(N1CCC(Cn2cccn2)CC1)C1(c2cccs2)CCCC1 | . | .
COc1ccc(S(=O)(=O)CCC(=O)Nc2nc3c(C)ccc(Cl)c3s2)cc1 | . | .
CSCCC(C)(O)CNC(=O)c1cc2ccccc2o1 (configuration not stated) | + | .
CC(C)N(Cc1ccccc1)S(=O)(=O)c1cc2c3c(c1)CCN3C(=O)CC2 | . | .
COc1ccc(S(=O)(=O)N2CCN(c3ccc(-c4ccncc4)nn3)CC2)c(OC)c1 | + | .
O=C(Nc1ccccc1)c1ccc(C(=O)Nc2ccccc2)nc1 | . | /
O=C(c1cccs1)N(Cc1ccco1)c1nc2c(F)cc(F)cc2s1 | . | /
NC(=O)CSc1nc(-c2ccccc2)c(NC(=O)CC2CCCC2)s1 | + | .
CCCOc1cn(-c2ccc(F)cc2)nc1C(=O)NCCc1ccccc1 | . | .
CCCCn1c(SCc2nc(-c3ccc(F)cc3)no2)nc2ccccc2c1=O | . | /
Cc1cc(NC(=O)c2c(F)cccc2F)n(-c2nc3c(cnn3-c3ccc(C)c(C)c3)c(=O)[nH]2)n1 | + | .
CCc1c(C#N)c(SCCC(=O)NCc2ccc3c(c2)OCO3)nc2c1C(=O)CC(C)(C)C2 | . | .
COCCn1c(=O)c2c(nc3n(-c4ccccc4C)c(-c4ccccc4)cn23)n(C)c1=O | . | /
COC(=O)c1sccc1S(=O)(=O)N1CCN(c2ncccn2)CC1 | . | .
O=C(Cn1c2c(c3ccccc31)CCC2)NCC1CCS(=O)(=O)C1 (configuration not stated) | + | .
SMILES | AMPAR-TARP mod | GIRK2 activator
COc1ccc(C)cc1NC(=O)C(=O)NCC1CCN(Cc2ccccc2SC)CC1 | . | .
Cc1cccc(Nc2ccc(N3CCN(C(=O)Nc4ccc5c(c4)OCCO5)CC3)nn2)n1 | / | .
CCNC(=O)CSc1nc(-c2ccccc2)c(NC(=O)C(C)(C)Oc2ccc(Cl)cc2)s1 | + | .
COC(=O)C1=C(CS(=O)(=O)c2cccs2)NC(=O)NC1c1ccc(OC)c(OC)c1 (configuration not stated) | . | /
CN(C)c1ccc(-c2noc(-c3cc4ccc(O)cc4oc3=O)n2)cc1 | + | .
Cc1cc(OCCCn2c(C3CC(=O)N(C(C)(C)C)C3)nc3ccccc32)ccc1Cl (configuration not stated) | . | /
O=C(NCc1n[nH]c(=O)c2ccccc12)c1cc(=O)c2ccccc2o1 | + | .
CS(=O)(=O)c1ccc2nc(NC(=O)Cn3cccn3)sc2c1 | . | .
O=[N+]([O-])c1cccc(NS(=O)(=O)c2ccc3ccccc3c2)c1 | + | /
CC(=O)Nc1ccc(NC(=O)CSc2ccc(S(=O)(=O)C(F)(F)F)cc2[N+](=O)[O-])cc1 | . | /
COc1ccc(OC)c(S(=O)(=O)N2CCN(C(=O)c3cnn4ccccc34)CC2)c1 | . | .
O=C(CN1CC(c2nc(-c3cccc(C(F)(F)F)c3)no2)C1)NC1CCCCC1 | / | .
Cc1ccc(S(=O)(=O)N2CCC3(CC2)NC(=O)N(Cc2ccc(Cl)cc2)C3=O)cc1 | . | .
CN1C(=O)C(C)(C)COc2cc(NC(=O)c3ccc4nsnc4c3)ccc21 | + | .
COc1ccc(Br)c(C(=O)Nc2cccc(-c3cnc4n3CCC4)c2)c1 | . | .
Cc1nc(-c2cccs2)c(CCC(=O)N2CCc3ccccc32)s1 | . | .
O=C(NCCc1c[nH]c2ccccc12)C1CCCN(c2ccc(-c3ccccc3)nn2)C1 (configuration not stated) | . | .
Cc1ccc(NC(=O)c2ccc(S(=O)(=O)N(C)C)cc2)c(C)c1 | . | /
CC(=O)c1cccc(NC(=O)c2ccc(=O)n(Cc3cccc([N+](=O)[O-])c3)c2)c1 | + | .
CS(=O)(=O)N1CCN(C(=O)Cc2csc(NC(=O)c3ccco3)n2)CC1 | . | .
COc1cc(COCC2CCN(CC(=O)NCC3CCCO3)CC2)cc(OC)c1 (configuration not stated) | . | .
COc1ccccc1C(=O)Nc1sc(SCC(N)=O)nc1-c1ccccc1 | + | .
CCNc1cc(NCCNS(=O)(=O)c2ccc(F)cc2F)nc(C)n1 | / | .
CCc1c(C#N)c(SCC(=O)NCc2ccc3c(c2)OCO3)nc2c1C(=O)CC(C)(C)C2 | + | .
O=S(=O)(c1cccs1)N1CCN(c2ccc(-c3ccccc3)nn2)CC1 | . | .
SMILES | AMPAR-TARP mod | GIRK2 activator
O=C(Nc1ccc2ncsc2c1)c1ccc(S(=O)(=O)N2CCc3ccccc3C2)cc1 | . | .
Cc1ccc(Cn2cc(C(=O)Nc3c(C)cccc3C)ccc2=O)cc1 | . | .
CCN(C1CCCCC1)S(=O)(=O)c1ccc(C(=O)Nc2nnc(-c3ccco3)o2)cc1 | . | .
CCOC(=O)N1CCc2c(sc(NC(=O)c3ccnn3CC)c2C(=O)OC)C1 | + | .
CC(C)(C)C(=O)Nc1sc2c(c1C#N)CCN(Cc1ccccc1)C2 | + | .
CCOc1ccc(N2C(=O)/C(=C/c3ccc4c(c3)OCO4)SC2=S)cc1 | . | /
Cc1ccccc1C(=O)NCC1CCN(C(=O)NC(C)(C)C)CC1 | . | .
O=C(c1cc(Cl)sc1Cl)N(CCN1CCOCC1)c1nc2c(F)cc(F)cc2s1 | . | .
CN1CCC(CNC(=O)C(=O)Nc2ccc(F)c(Cl)c2)CC1 | . | .
Cc1ccc(N2CC(c3nc4ccccc4n3Cc3cccc(C)c3)CC2=O)cc1 (configuration not stated) | . | /
COCC(C)(O)CNC(=O)c1cn(C)nc1OC (configuration not stated) | + | .
CC(C)OCCCNC(=O)Cc1cc(-c2cc3ccccc3o2)on1 | . | .
CCc1nnc(-c2ccc(NC(=O)COc3ccc(F)cc3)cc2)o1 | . | .
COc1ccc(CCNC(=O)c2cnc3c(c(C)nn3-c3ccc(F)cc3)c2Cl)cc1OC | . | .
S=c1nc(-c2ccc(Br)cc2)n(Cc2ccco2)c2c1CCCC2 | + | /
O=C(Nc1cc(-c2ccccc2)nn1CCO)c1ccsc1 | . | .
C=C(Br)Cn1c(C2CC(=O)N(CCCC)C2)nc2ccccc21 (configuration not stated) | . | .
COc1ccc([N+](=O)[O-])cc1NC(=O)CCCS(=O)(=O)c1ccc(Cl)cc1 | . | /
Cc1ccc(NC(=O)Cn2ccn(-c3ccc(F)cc3)c(=O)c2=O)c(C)c1 | . | .
CC(C)N1CCC(CNC(=O)Cc2ccc(Cl)cc2)CC1 | . | /
CCOC(=O)c1c(SCC(=O)Nc2ccccc2)nc(=O)[nH]c1C | . | .
COc1cccc(C(=O)NCC(O)(c2cccs2)C2CC2)c1OC (configuration not stated) | . | .
